In PubChem BioAssay:
Where “and” joins values, the source holds several entries; their conditions need not be identical. Equal entries are not always repeated. Calls of active or inactive are those of the source.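 The calls were made as follows, unless noted: active = compounds whose cell count with miR-34 switched on is under 0.7 times the count with it off; inactive = the rest.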

How the values were obtained:
[1] = P. berghei load reduction in hepatocytes – cell-based, HepG2, luciferase luminescence, HepG2 viability, primary screen (AID 624349; in the data active = parasite load remaining mostly below about 12%, no sharp cut-off; inactive = mostly above about 10%;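 also: 100% = mean of DMSO negative control wells on the same plate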); settings: P. berghei liver stage in HepG2, luciferase luminescence, concentration not given here; parasite load remaining: stronger effect = lower value; viability: measured here: HepG2 viability without parasites
[2] = viability loss with induced miR-34 in A549 – imaging, A549 dox-inducible miR-34, nuclei and caspase counts, primary screen (AID 1347080); settings: A549 miR-34 inducible, Hoechst nuclei count, 48 h
[3] = MELAS cybrid and Rieske KO viability enhancers – cell-based, MELAS cybrids, Rieske KO mouse fibroblasts, CellTiter-Glo, primary screen (AID 1508586;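 active = mean z-score across replicates of 1.96 or higher in either the MELAS or the Rieske mutant cell line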;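 also: z relative to plate mean and SD of compound and empty wells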); settings: low glucose
[4] = compounds altering viability of human ES cells (AID 493140; call rule not given here;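 also: cells exposed to compounds for four days before counting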); settings: human embryonic stem cell survival screen; stronger effect = higher value
[5] = stronger effect = lower value, cell number ratio, induced over uninduced
[6] = measured here: relative caspase fold change +Dox/-Dox
[7] = measured here: total cells with miR-34 induction, stronger effect = lower value
[8] = measured here: total cells without miR-34 induction
[9] = MELAS cybrid survival, CellTiter-Glo 48 h, stronger effect = higher value
[10] = Rieske KO mouse fibroblast survival, CellTiter-Glo 72 h

SMILES | parasite load remaining [1] | viability [1] | fold change [2, 5] | fold change [2, 6] | cell count [2, 7] | cell count [2, 8] | z-score [3, 9] | z-score [3, 10] | survival [4]
CCOC1O[C@H]([C@@H](COCc2ccccc2)OCc2ccccc2)[C@H](OCc2ccccc2)[C@H]1O (stereo partly drawn) | 66.9% (inactive) | 70.5% | 0.904 (inactive) | 0.887 | 8110 | 8970 | -0.366 (inactive) | 0.506 | 
C=CCOc1ccccc1OCC(O)CNC(C)C (stereo not drawn) | 73.5% (inactive) | 76.9% | 0.94 (inactive) | 0.727 | 9530 | 10100 | 0.73 (inactive) | 0.111 | 7.17 (inactive)
CC(C)(C)NC[C@@H](O)COc1cccc2c1CCCC2=O | 94.5% (inactive) | 97% | 0.911 (inactive) | 1.14 | 9750 | 10700 | 0.547 (inactive) | 0.0254 | 6.25 (inactive)
CNC(=O)c1c(I)c(C(=O)NCC(=O)Nc2c(I)c(C(=O)O)c(I)c(C(=O)NCCO)c2I)c(I)c(N(C)C(C)=O)c1I | 91.6% (inactive) | 71.7% | 0.94 (inactive) | 0.7 | 9020 | 9600 | -0.247 (inactive) | 0.501 | 10.4 (inactive)
NC[C@H]1O[C@H](OC2[C@@H](N)C[C@@H](N)[C@H](O)[C@H]2O[C@@H]2O[C@H](CO)[C@@H](O)[C@H]2O)[C@H](N)[C@@H](O)[C@@H]1O (stereo partly drawn) | 77.5% (inactive) | 92.8% | 1.02 (inactive) | 0.629 | 9070 | 8900 | -0.509 (inactive) | 0.171 | 
COc1cc(N)c(Cl)cc1C(=O)N[C@H]1CCN(CCCOc2ccc(F)cc2)C[C@H]1OC | 43.8% (inactive) | 91.1% | 0.886 (inactive) | 2.08 | 7400 | 8350 | -0.0533 (inactive) | 0.31 | 
O=C(O)C=Cc1ccc(O)c(O)c1 | 59.8% (inactive) | 95.6% | 0.886 (inactive) and 0.85 (inactive) | 1.16 and 0.929 | 9150 and 8100 | 10300 and 9530 | -0.35 (inactive) | 0.227 | 7.75 (inactive)
C=CCN1CCCC1CNC(=O)c1cc2[nH]nnc2cc1OC (stereo not drawn) | 92.8% (inactive) | 100% | 0.836 (inactive) and 0.882 (inactive) | 1.28 and 0.705 | 8730 and 8290 | 10400 and 9410 | -0.272 (inactive) and -0.0484 (inactive) | -0.199 and -0.148 | 
